Experimental data taken from PubChem BioAssay (NCI).
The panel holds about 79,000 compounds, 15% with a hit somewhere; the sample as a whole holds those more often. No stated cut-off is given here; in the data, active means growth inhibition above about 70%; inactive means the rest.

Assays:
[1] = NCI Yeast Anticancer Drug Screen. Data for the rad50 strain (AID 155);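 further: 0% = growth of vehicle-only cultures of the same strain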; conditions: S. cerevisiae rad50 strain growth inhibition; at 50.0 µM; active compounds read high
In short: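 Relative growth inhibition (compound vs vehicle) was measured in yeast with a defined repair-gene alteration.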

[2] = NCI Yeast Anticancer Drug Screen. Data for the mec2-1 strain (AID 157); conditions: S. cerevisiae mec2-1 strain, at 50.0 µM, active compounds read high
In short: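 Mutant yeast (mec2-1) grown with compound; growth inhibition relative to vehicle control reported.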

[3] = NCI Yeast Anticancer Drug Screen. Data for the sgs1 mgt1 strain (AID 161);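 further: 0% = growth of cultures given vehicle only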; conditions: S. cerevisiae sgs1 mgt1 strain, at 50.0 µM, active compounds read high
In short: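 Percent growth inhibition was derived by comparing compound-exposed mutant yeast with vehicle-exposed cultures. The strain carries alterations in DNA damage repair.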

[4] = NCI Yeast Anticancer Drug Screen. Data for the cln2 rad14 strain (AID 165);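 further: 0% = growth equal to vehicle treated cultures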; conditions: S. cerevisiae cln2 rad14 strain, at 50.0 µM, active compounds read high
In short: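 Readout is yeast growth inhibition versus vehicle-treated controls, using a strain with cln2 and rad14 alterations exposed to compound.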

[5] = NCI Yeast Anticancer Drug Screen. Data for the bub3 strain (AID 167); conditions: S. cerevisiae bub3 mutant strain, at 50.0 µM, active compounds read high
In short: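 Screening used yeast with an engineered genetic alteration affecting cell cycle control. Compound-exposed cultures were compared with vehicle cultures, and reduced growth was taken as inhibition.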

[6] = NCI Yeast Anticancer Drug Screen. Data for the mlh1 rad18 strain (AID 175); conditions: S. cerevisiae mlh1 rad18 strain growth inhibition; at 50.0 µM; active compounds read high
In short: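 Genetically defined yeast (DNA repair-deficient) exposed to compounds; growth inhibition determined relative to vehicle.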

Measured: growth inhibition

CC(=O)NCC(C)(C)C
inactive: [1] 2.15% | [2] 10.8% | [3] -12.7% | [4] -16.2% | [5] -32% | [6] -12.8%

CCCCCSCCC(=O)O
inactive: [1] 12.4% | [2] 11.7% | [3] 11.2% | [4] 4.25% | [5] -1.2% | [6] -6.35%

O=C(NC(CS)C(=O)O)c1cnc2ccccc2n1 (stereo unspecified)
inactive: [1] -4.8% | [2] -12.9% | [3] 21.2% | [4] -9.9% | [5] 18.6% | [6] 0.3%

CC1C2(C)OC(=N)C(C#N)(C(c3ccccc3)O2)C1(C#N)C#N (stereo unspecified)
inactive: [1] 8.7% | [2] -5.15% | [3] -13.4% | [4] 6.25% | [5] -3.2% | [6] -23.6%

O=C(O)c1c[nH]c2ccc([N+](=O)[O-])cc2c1=O
inactive: [1] -21% | [2] -12.8% | [3] -11.9% | [4] 11.7% | [5] -14% | [6] -7.95%

C[n+]1ccc(/C=C/c2ccc(O)c(O)c2)c2ccccc21
inactive: [1] 49.8% | [2] 33.5% | [3] 41.2% | [4] 20.5% | [5] 3.5% | [6] 43%

Cc1ccc(C(c2ccc(C)c(C)c2)C(O)C(O)C(O)CO)cc1C (stereo unspecified)
inactive: [1] 20% | [2] -2.25% | [3] 0.65% | [4] 12.9% | [5] 6.7% | [6] 8.85%

Nc1nc(N)nc(CCC(Br)(Br)Br)n1
inactive: [1] 26.6% | [2] 4.75% | [3] 30.8% | [4] 19.9% | [5] 21.9% | [6] 11.1%

O=C(O)C1CC[N-]CC1.O=C(O)C1CC[N-]CC1.[NH2-].[NH2-].[Pt+4]
inactive: [1] -5.4% | [2] 14.8% | [3] 2.2% | [4] 12.7% | [5] 2.6% | [6] 18.4%

C/C(=N/C(=O)NN)c1ccc(Cl)cc1
inactive: [1] 34.2% | [2] -7.9% | [3] 42.9% | [4] 2.35% | [5] 37.2% | [6] 31.9%

CCCCCCCCCCCC(=O)OC(COC(N)=O)COc1ccc(Cl)cc1 (stereo unspecified)
inactive: [1] -34.2% | [2] -59.5% | [3] -18.9% | [4] 0.3% | [5] -10.2% | [6] -46.4%

O=C(NNC(O)C(F)(F)F)c1ccccc1 (stereo unspecified)
inactive: [1] 12.3% | [2] 2.4% | [3] 10.1% | [4] -35.2% | [5] 11.2% | [6] 1.5%

C(=N\NC1=NCCCN1)/c1ccc2ccccc2c1
inactive: [1] 4.45% | [2] 1.65% | [3] -13.8% | [4] -28.4% | [5] 0.05% | [6] 1.15%

C=CCc1cc(C(=O)O)ccc1OC
inactive: [1] -36.4% | [2] -23.6% | [3] -16.1% | [4] -1.7% | [5] -30.4% | [6] -13.9%

O=C1CC2(CCN(Cc3ccccc3)CC2)C(=O)N1N1CCCCC1
inactive: [1] 50.9% | [2] 33.3% | [3] 57.8% | [4] 41.9% | [5] 43.8% | [6] 50.4%

S=C(Nc1ccc2c(c1)Cc1ccccc1-2)Nc1ccc2c(c1)Cc1ccccc1-2
inactive: [1] 25.8% | [2] 18.9% | [3] -39.7% | [4] -12.7% | [5] 27% | [6] 31%

O=c1[nH]/c(=C/c2ccc3c(c2)OCO3)c(=O)[nH]/c1=C/c1ccc2c(c1)OCO2
inactive: [1] -24.2% | [2] -20% | [3] -22.8% | [4] -13% | [5] -34.4% | [6] 20.2%

CCCCn1cnnc1NS(=O)(=O)c1cc(C)c(Cl)cc1SCC(=O)O
inactive: [1] -20.5% | [2] -5.25% | [3] 6.15% | [4] 0.4% | [5] -13.8% | [6] -5.5%

CCC(CC)C(=O)NC
inactive: [1] -4.25% | [2] -5.2% | [3] -3.5% | [4] 2.2% | [5] -0.85% | [6] -1.8%

O=C(C[n+]1csc2ccccc21)c1ccc(I)cc1
inactive: [1] -15.3% | [2] -0.65% | [3] -9.15% | [4] -12.8% | [5] -4.8% | [6] 20.4%

C[C@]12CC[C@@H]3c4ccc(OS(C)(=O)=O)cc4CC[C@H]3[C@@H]1CC[C@@H]2OS(C)(=O)=O
inactive: [1] 30.6% | [2] -0.5% | [3] 22.8% | [4] 22.1% | [5] 10.8% | [6] 9.9%

CC1(C)[C@H]2Cc3c(ccc4c3C(=O)OC4=O)[C@@H]1C2
inactive: [1] 6.75% | [2] -3.9% | [3] 0.35% | [4] -30.6% | [5] -17.4% | [6] 2.45%

Cc1ccc(I)cc1
inactive: [1] -59.4% | [2] -32.6% | [3] -33.9% | [4] -7.5% | [5] -2.9% | [6] -19.1%

CCCCCCCCCCCC1=c2o[nH]c2=C(c2ccccn2)C(=O)C1=O
inactive: [1] -15.2% | [2] -6.6% | [3] 6.5% | [4] -45.5% | [5] 11.4% | [6] -0.75%

CCN(CC)CC1c2ccccc2C(CNc2ccccc2)N1C (stereo unspecified)
inactive: [1] 4.5% | [2] 29.4% | [3] -10.1% | [4] 14.2% | [5] 5.65% | [6] 7.65%

COc1ccc2c3c(c(C(=O)O)oc13)CCC2
inactive: [1] 3.85% | [2] -3.05% | [3] -3.8% | [4] -5.8% | [5] -15.3% | [6] 16.8%

C=CCCCCCCCCCOC=O
inactive: [1] -12.1% | [2] -5.2% | [3] 1.25% | [4] -19.8% | [5] 34.3% | [6] 3.2%

[O-]c1c2c(nn1-c1ccc(Cl)cc1)c1ccccc1c[n+]2Cc1ccccc1
inactive: [1] -6.1% | [2] -20.6% | [3] -11.2% | [4] -2.5% | [5] 11.4% | [6] -16.2%

O=[N+]([O-])c1ccc(S(=O)(=O)N/N=C/C=C/c2ccccc2[N+](=O)[O-])cc1
inactive: [1] 5% | [2] -5.65% | [3] 7.35% | [4] -7.55% | [5] 16.4% | [6] 39.1%

Cc1cccc(C2=N/C(=C\c3c(O)ccc4ccccc34)C2=O)c1
inactive: [1] 6.55% | [2] 7.1% | [3] 0.9% | [4] 6.55% | [5] 10.9% | [6] -6.65%

Nc1nc(CCC(=O)O)cs1
inactive: [1] -6.85% | [2] -14.4% | [3] 4.9% | [4] -24.1% | [5] -1.45% | [6] -18.7%

COC(=O)c1ccccc1N=NNc1ccc(C)c(Cl)c1
inactive: [1] 36.2% | [2] 0.55% | [3] -1.2% | [4] -11.4% | [5] 5.7% | [6] 5.15%

N#CC(Nc1ccccc1)c1ccc(C(C#N)Nc2ccccc2)cc1 (stereo unspecified)
inactive: [1] 3.2% | [2] 8.2% | [3] -45.2% | [4] -21.1% | [5] -16.2% | [6] -34.2%

N#C[C@H](c1nc2ccccc2[nH]1)c1nc2ccccc2nc1Cl
inactive: [1] 5.5% | [2] 2.5% | [3] 21.9% | [4] 12.8% | [5] 15.3% | [6] 12.7%

Cc1cccc(C(=O)NN)c1O
inactive: [1] -1.7% | [2] -14.7% | [3] -6.25% | [4] 5.7% | [5] 23.9% | [6] 22.2%

CC(=O)C1=C(C)NC2C=CC=CN12 (stereo unspecified)
inactive: [1] 3.95% | [2] -6.9% | [3] 15.5% | [4] 17.9% | [5] 7.3% | [6] 12.9%
